Test [1] in a line: qHTS assay to identify small molecule antagonists of the progesterone receptor (PR) signaling pathway - cell viability counter screen (AID 1346798). Also: nearly all actives have a fitted effect of over 50% in size. Also: potency is read from the fitted curve at half-maximal effect. As to activity change, negative = cytotoxicity: series mostly up to about 92 µM. In outline:
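In the same plates used for the beta-lactamase readout, cell viability of compound- and R5020-treated PR-UAS-bla HEK293T cells (16 hr, 37C) was assessed by CellTiter-Glo luminescence.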
(In general: qHTS replaces the single test concentration by a dilution series.)

Test [2] can be described thus: qHTS assay to identify small molecule agonists of the progesterone receptor (PR) signaling pathway - cell viability counter screen (AID 1346799; calls by dose curve; also: nearly all actives have a fitted effect of over 45% in size; also: potency is read from the fitted curve at half-maximal effect). In outline:
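Multiplexed viability read: CellTiter-Glo luminescence, 30 min RT, following LiveBLAzer FRET measurement on PR-UAS-bla HEK293T cells exposed to compounds 16 hr.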

A short description of test [3]: qHTS assay to identify small molecule antagonists of the TGF-beta/Smad signaling pathway - cell viability counter screen (AID 1346824). Also: nearly all actives have a fitted effect of over 50% in size. Also: potency is read from the fitted curve at half-maximal effect. In outline:
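SBE-bla HEK 293T cells, incubated overnight, then compound plus 0.25 ng/mL TGF-beta1 (stock added) for 5 hr at 37 C. Viability was read in the same wells by CellTiter-Glo luminescence after 30 min at room temperature.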

The nature of test [4]: qHTS assay to identify small molecule agonists of the TGF-beta/Smad signaling pathway - cell viability counter screen (AID 1346829). Also: nearly all actives have a fitted effect of over 45% in size. Also: potency is read from the fitted curve at half-maximal effect. As to activity change, negative = cytotoxicity: top concentration of the series differs between compounds. In outline: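 Tox21 qHTS format: SBE-bla HEK 293T cells treated with DMSO-dissolved compounds for 5 hr; CellTiter-Glo luminescence after 30 min at room temperature.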
Test [5] is described as follows: qHTS assay to identify small molecule agonists of the TGF-beta/Smad signaling pathway (AID 1346859; active = well fitted activation curve with a large enough effect in the signal ratio in the repeat runs, not every such curve was filed as active; the % refers to the signal ratio; also: series mostly up to about 77 µM). In outline:
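Screening used HEK 293T SBE-bla cells at 4,000/well. Test agents: 5 hr, 37 C. Detection: FRET substrate, 2 hr RT, then excitation 405 nm with emissions at 460 and 530 nm.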

In test [6] the target is Thyrotropin-releasing hormone receptor (Homo sapiens) (UniProt P34981). Briefly: qHTS assay to identify small molecule antagonists of the thyrotropin-releasing hormone receptor (TRHR) signaling pathway (AID 1346877; active = well fitted inhibition curve with a large enough effect in the repeat runs, not every such curve was filed as active; also: potency is read from the fitted curve at half-maximal effect). In outline:
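Kinetic fluorescence (3 min, 1 s resolution) following stimulation with TRH at 1 nM final; HEK293 cells bearing human TRHR; 5 min compound preincubation at RT; concentration-response over 15 points, triplicates.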

Test [7] shares this target. Briefly: qHTS assay to identify small molecule agonists of the thyrotropin-releasing hormone receptor (TRHR) signaling pathway (AID 1346891; calls by dose curve; also: potency is read from the fitted curve at half-maximal effect; as to activation: series mostly up to about 58 µM). In outline:
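Readout was intracellular calcium fluorescence in TRHR-Hek293 cells. Cells were incubated 18 h, dye-loaded 2 h at 37 °C, and treated with compound in agonist mode.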

Test [8] is described as follows: Caspase-3/7 induction in HepG2 cells by small molecules, qHTS assay (AID 1346978). Also: nearly all actives have a fitted effect of over 15% in size. Also: potency is read from the fitted curve at half-maximal effect. In outline: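 Wild-type HepG2 cells, 2,000/well, settled 5 hr at 37 C and 5% CO2, then compound-treated for 17 hr; caspase-3/7 activity read by luminescent Caspase-Glo 3/7 after 30 min at room temperature.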
Test [9] can be described thus: Human pregnane X receptor (PXR) small molecule agonists, qHTS cell viability counter screen (AID 1346977). Also: nearly all actives have a fitted effect of over 50% in size. Also: potency is read from the fitted curve at half-maximal effect. In outline:
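In each well, the PXR reporter HepG2 line was checked for viability: CellTiter-Fluor reagent added 23hr post-dosing, fluorescence read after 1hr incubation at 37C.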

Test [10] concerns the target Progesterone receptor (Homo sapiens) (UniProt P06401). The test is described as follows: qHTS assay to identify small molecule antagonists of the progesterone receptor (PR) signaling pathway (AID 1346795; active = well fitted inhibition curve with a large enough effect in the signal ratio in the repeat runs, not every such curve was filed as active; the % refers to the signal ratio; also: potency is read from the fitted curve at half-maximal effect). In outline: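 Stimulus R5020 at 1 nM final; cells HEK293T PR-UAS-bla; medium with 2% charcoal-stripped FBS; compound exposure 16 hr at 37C, 5% CO2; detection by FRET beta-lactamase substrate, 2 hr, room temperature.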

Structures are written as SMILES. “And” between values parts separate entries of the source, which are not always exact repeats. Identical values can stand only once. Values without a mark were called inactive. Results filed as inconclusive are left out. The source made the active and inactive calls. Unless noted, calls follow the shape of the dose curve; as a rule, active = well fitted curve in the direction sought with a large enough effect in the repeat runs; inconclusive = weak or mixed curves; inactive = no such curve, though single readings can be large; an effect the other way counts as inactive or inconclusive.
% is scaled to controls: 0 for no effect and ±100 for the full control effect.

Chain of Thyrotropin-releasing hormone receptor (Homo sapiens) (P34981 whole entry, looked up): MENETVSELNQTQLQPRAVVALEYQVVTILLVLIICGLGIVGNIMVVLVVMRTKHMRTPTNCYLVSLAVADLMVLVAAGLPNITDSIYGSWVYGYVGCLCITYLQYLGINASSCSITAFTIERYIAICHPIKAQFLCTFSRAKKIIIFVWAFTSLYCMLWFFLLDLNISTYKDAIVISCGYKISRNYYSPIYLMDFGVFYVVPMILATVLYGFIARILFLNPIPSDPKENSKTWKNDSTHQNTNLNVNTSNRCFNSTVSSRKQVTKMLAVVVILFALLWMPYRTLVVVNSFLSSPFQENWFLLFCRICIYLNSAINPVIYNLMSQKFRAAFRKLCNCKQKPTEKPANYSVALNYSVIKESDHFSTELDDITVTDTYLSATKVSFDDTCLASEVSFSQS
Chain of Progesterone receptor (Homo sapiens) (P06401 whole entry, looked up): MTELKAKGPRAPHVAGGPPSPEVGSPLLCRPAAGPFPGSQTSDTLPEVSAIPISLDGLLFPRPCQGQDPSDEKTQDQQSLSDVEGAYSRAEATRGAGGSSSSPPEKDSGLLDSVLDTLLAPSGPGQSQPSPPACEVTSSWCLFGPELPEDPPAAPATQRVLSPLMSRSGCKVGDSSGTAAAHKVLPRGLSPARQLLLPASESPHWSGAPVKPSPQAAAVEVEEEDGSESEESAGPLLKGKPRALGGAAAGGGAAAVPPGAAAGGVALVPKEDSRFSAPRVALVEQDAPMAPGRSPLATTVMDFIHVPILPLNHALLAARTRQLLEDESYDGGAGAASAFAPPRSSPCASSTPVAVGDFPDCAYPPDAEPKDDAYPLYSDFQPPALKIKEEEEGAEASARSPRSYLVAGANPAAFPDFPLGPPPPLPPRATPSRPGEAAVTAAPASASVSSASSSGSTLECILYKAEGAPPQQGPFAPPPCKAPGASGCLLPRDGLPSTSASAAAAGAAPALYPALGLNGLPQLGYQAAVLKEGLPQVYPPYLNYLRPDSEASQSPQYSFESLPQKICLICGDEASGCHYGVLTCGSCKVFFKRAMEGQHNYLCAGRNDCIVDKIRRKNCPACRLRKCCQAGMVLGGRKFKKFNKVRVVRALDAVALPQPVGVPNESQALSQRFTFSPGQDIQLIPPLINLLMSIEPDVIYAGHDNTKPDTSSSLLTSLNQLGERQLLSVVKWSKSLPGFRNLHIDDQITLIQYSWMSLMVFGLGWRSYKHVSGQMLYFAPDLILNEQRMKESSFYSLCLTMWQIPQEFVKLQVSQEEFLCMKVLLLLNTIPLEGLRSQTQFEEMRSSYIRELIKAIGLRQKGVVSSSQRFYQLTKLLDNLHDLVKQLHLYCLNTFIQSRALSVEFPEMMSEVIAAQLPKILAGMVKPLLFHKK

`CCCCCCC(C)OC(=O)COc1nc(F)c(Cl)c(N)c1Cl` (centres undefined): the Potency result in test [1], in [2], in test [3], in [4], in [5] and in [6] was “inactive” each time. In addition, in test [7], the Potency entry was “inactive”.

`C[Si](C)(C)Cl`: the Potency result in test [1], in test [2], in test [3], in test [4], in test [5] and in test [8] was “inactive” throughout.

For the compound `Oc1ccc(-c2ccccc2)c(Cl)c1`, the Potency result in [1], in test [2], in test [3], in test [4], in test [5] and in test [6] was “inactive” each time. Besides, the Potency entry in test [7], in test [9] and in [8] was “inactive” throughout.

For `CCCCCCCCCCCC(=O)N(CC)CC`, the Potency result in [1], in [2], in test [3], in test [4], in [5] and in test [6] was “inactive” each time. Moreover, the Potency entry in [7], in [9] and in [8] was “inactive” throughout.

As to `C/C=C/c1ccc(OC)c(OC)c1`, the Potency entry in [1], in test [2], in [3], in [4], in [5] and in test [9] was “inactive” each time. In test [8], the Potency result is “inactive”.

With `Cc1cc2c(C(C)C)c(O)c(O)c(C=O)c2c(O)c1-c1c(C)cc2c(C(C)C)c(O)c(O)c(C=O)c2c1O`, the Potency in [10] is 13.3 µM (active). Also, the Potency result in [5], in test [6] and in test [7] was “inactive” each time.

Regarding `Clc1nc2ccccc2s1`, the Potency result in test [1], in [2], in test [3], in [4], in test [5] and in [6] was “inactive” throughout. The Potency entry in [7], in test [9] and in [8] was “inactive” in each case.

As for `Cc1c(C(=O)O)cccc1[N+](=O)[O-]`, the Potency entry in [10], in test [3], in [4], in [6], in test [7] and in [9] was “inactive” in each case. In addition, the Potency entry in [8] is “inactive”.

Consider `C=C/C=C/C=C/CCCCC`, for which the activity change, negative = cytotoxicity in test [1] was 13.8% [at 18.9 µM]; in test [2], -2.82% [at 19 µM]; in test [4] it was -1.35% [at 15.8 µM]; in test [9], 3.3% [at 19 µM]. Moreover, the viability change, negative = cytotoxic in test [3] is -6.86% [at 15.8 µM]. In addition, in test [5], the activation was -2.28% [at 15.8 µM]. Further, the caspase activation in [8] was -0.0295% [at 19 µM].

In the case of `CC(=O)Oc1ccc(C2(c3ccc(OC(C)=O)cc3)C(=O)Nc3ccccc32)cc1`, the Potency entry in test [10], in test [3], in test [4], in test [5], in [9] and in test [8] was “inactive” each time.

For the compound `NC1(c2ccc(-c3nc4ccn5c(=O)[nH]nc5c4cc3-c3ccccc3)cc2)CCC1`, the Potency result in test [10], in [3], in [4], in [7] and in test [8] was “inactive” in each case. For the same compound, the Potency in test [9] was 26.6 µM (active).

Regarding `Cc1ccc(O)cn1`, the Potency result in [1], in test [2], in test [3], in test [4], in [5] and in test [7] was “inactive” in each case. Further, in [8], the Potency entry is “inactive”.

With `CC(C(O)c1ccccc1)N(C)CCOC(c1ccccc1)c1ccccc1` (centres undefined), the Potency in test [10] is 23.7 µM (active); in [9] it was 29.8 µM (active). Moreover, the Potency result in [4], in [6] and in test [7] was “inactive” in each case.

For `CCN(CC)CCOC(=O)C1(C2CCCCC2)CCCCC1`, the Potency result in [10], in test [5], in test [6] and in test [7] was “inactive” throughout.

On to `CCCOc1sc(C(=O)N2CCC(c3cc(CN)ccc3F)CC2)c(C)c1Br`, for which the Potency in test [1] is 25 µM (active); in test [2], 19.9 µM (active); in test [3] it was 50.4 µM (active); in test [4] it was 44.9 µM (active); in test [6] it was 27.6 µM (active); in test [7], 31.8 µM (active). The Potency was 28.1 µM (active) in [9] and 44.5 µM (active) in [8].

For the compound `CC(C)(c1cc(Br)c(O)c(Br)c1)c1cc(Br)c(O)c(Br)c1`, the Potency in test [10] was 13.6 µM (active) and 17.2 µM (active); in test [6], 33.8 µM (active). The Potency entry in test [3], in test [4], in test [7], in test [9] and in [8] was “inactive” in each case.

For the compound `C[n+]1c2cc(N)ccc2cc2ccc(N)cc21` (tested in a mixture with another compound), the Potency result in [3], in test [4] and in test [6] was “inactive” throughout. The Potency is 7.56 µM (active) in test [7] and 9.44 µM (active) in test [8].

As to `C[C@]12CC[C@H]3C(=CCc4cc(O)ccc43)[C@@H]1CCC2=O`, the Potency entry in test [3], in [4], in test [5], in test [7] and in test [9] was “inactive” throughout.

On to `c1cc(OCC2CO2)cc(OCC2CO2)c1` (centres undefined), for which the Potency in test [2] and in [9] was 60.6 µM (active) throughout. In addition, the Potency entry in test [3], in test [4], in test [6] and in test [7] was “inactive” throughout.

As for `COc1ccccc1OCCNCC(O)COc1cccc2[nH]c3ccccc3c12` (centres undefined), the Potency in [2] was 15 µM (active). Moreover, the Potency result in test [3], in [4], in test [5] and in [7] was “inactive” in each case.

In the case of `CCCCCCOc1cc(C)c(O)c(C)c1C`, the Potency result in test [4], in [5], in test [6] and in [7] was “inactive” each time. Further, the Potency in [9] is 61.9 µM (active); in [8], 49.2 µM (active).

Take `C=CC(=O)OCC(O)COc1ccccc1` (centres undefined): the Potency entry in test [2], in test [3], in [4], in [5], in test [6] and in [7] was “inactive” each time. Also, the Potency entry in test [9] and in test [8] was “inactive” throughout.

For the compound `Cc1ccc(N)cc1O`, the Potency entry in test [4], in test [6], in test [7] and in test [8] was “inactive” in each case.

`COC(=O)NCCC[Si](OC)(OC)OC`: the Potency entry in [3], in [4], in [5], in [6], in test [7] and in test [9] was “inactive” throughout. Moreover, the Potency result in test [8] was “inactive”.

With `CCN=C1C=CC(=C(c2ccc(N(CC)CC)cc2)c2ccc(N(CC)CC)cc2)c2ccccc21`, the values for the Potency in test [3], in test [4] and in test [9] were 27.4 µM (active), 24.4 µM (active) and 0.682 µM (active), respectively. The Potency result in [7] and in [8] was “inactive” throughout.

Take `Cc1ccc2ccc3cccc4ccc1c2c34`: the Potency in test [2] was 27.3 µM (active). The Potency entry in test [3], in test [4], in [5], in test [6], in [7] and in test [9] was “inactive” each time. For the same compound, the Potency entry in [8] was “inactive”.

Regarding `C=CCCCCCCC=C`, the Potency entry in [3], in test [4], in test [5], in test [7], in [9] and in test [8] was “inactive” in each case.

In the case of `Cc1oc(-c2ccccc2)nc1CCOc1ccc(C[C@H](Nc2ccccc2C(=O)c2ccccc2)C(=O)O)cc1`, the Potency is 27.3 µM (active) in test [2] and 54.5 µM (active) in [9]. In addition, the Potency result in test [3], in test [4] and in test [7] was “inactive” each time.

Take `COc1ccc(-n2nc(CCC(=O)N(C)O)cc2-c2ccc(Cl)cc2)cc1`: the Potency result in test [3], in test [4], in [5], in test [7] and in test [8] was “inactive” throughout.

For the compound `O=C(O)Cc1ccc(OCCNC[C@H](O)c2ccccc2)cc1`, the Potency result in test [3], in test [4], in test [5] and in test [8] was “inactive” in each case.

Regarding `S=P(N1CC1)(N1CC1)N1CC1`, the Potency entry in test [4], in test [5], in [6], in test [7], in [9] and in [8] was “inactive” in each case.

As to `CC(=O)OC(OC(C)=O)c1ccc([N+](=O)[O-])o1`, in [9], the Potency is 49.4 µM (active).

The record behind these values is PubChem BioAssay (Tox21).
